Test in all cases: PBM binding z-score (relative to random genomic background probes); higher = stronger binding; sequences stand for … in GC…GCGATTGACAGCGTAGAATGAAGG
The subject of assay [1] is RARb homodimer (NR concentration 270 nM). An outline of the steps: (§1)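 Binding z-scores were set against random background probes. The data came from custom Agilent 4×180K protein-binding microarrays carrying double-stranded probes with 34-nt variable regions, incubated 1 h with ligand-free nuclear receptor dimers. Partner-specific antibodies detected binding, and scanned fluorescence was regression-normalized.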

Assay [2] relates to RARg:RXRa (NR concentration 270 nM, RXRa partner concentration 90 nM). The essentials: as §1
For assay [3], the system named is RARg homodimer (NR concentration 270 nM). An outline of the steps:
as §1

For assay [4], the system named is RXRa DBDmut IVT, anti-RXR (DBD mutation: RXRa K156A/R161A, NR concentration 90 nM). An outline of the steps: as §1
Assay [5] relates to RXRa homodimer (NR concentration 180 nM). The essentials: as §1
Assay [6] concerns THRa:RXRa (NR concentration 90 nM, RXRa partner concentration 90 nM). The essentials: as §1
Assay [7] has as its system THRa homodimer (NR concentration 90 nM). An outline of the steps:
as §1

Assay [8] relates to VDR homodimer (NR concentration 270 nM). An outline of the steps: as §1

Experimental findings from the supplement of paper PMC6555819 are described below.

On to AGAATGAGGTTACCAAAGATCAAGGAAACGCTTG, for which the PBM binding z-score worked out at 0.992 in assay [1]; 2.37 in assay [2]; 1.88 in assay [3]; 1.13 in assay [4]; 2.85 in assay [5]; 3.03 in assay [6]. The PBM binding z-score is 0.74 in assay [7] and 0.375 in assay [8].
Regarding CCTTACAGGTCACTGACAGGTTATAGCATTTGGA, the PBM binding z-score in assay [1] came out at 3.83; in assay [2], 5.94; in assay [3], 5.46; in assay [4], 2.62; in assay [5] it was 4.91; in assay [6], 3.28. Also, the results for the PBM binding z-score in assay [7] and in assay [8] were 0.808 and 1.41, respectively.
TCATATATGTAAAGGTGAAAGTCGAACGATATGA: the PBM binding z-score amounted to 1.45 in assay [1]; 1.45 in assay [2]; 1.16 in assay [3]; 0.622 in assay [4]; 2.19 in assay [5]; 1.19 in assay [6]. In addition, the PBM binding z-score in assay [7] is -0.594; in assay [8], 0.112.
As to CTCGAAAGGTCGTGATCAGGTGAGTATACCAAAC, the PBM binding z-score in assay [1] stood at 2.66; in assay [2] it was 4.85; in assay [3], 3.85; in assay [4], 1.9; in assay [5], 4.72; in assay [6] it was 4.04. Moreover, the results for the PBM binding z-score in assay [7] and in assay [8] were 0.717 and 0.668, respectively.
As to CCTTACGAGTCACTCCAGGTTATAGCATCGGAGT, the PBM binding z-score in assay [1] turned out to be 0.938; in assay [2] it was 0.686; in assay [3], 0.863; in assay [4], 0.584; in assay [5], 0.475; in assay [6], 3.69. The PBM binding z-score in assay [7] was determined as 1.07; in assay [8], 0.838.
ACTATTAGTTGACTTAGGGCAACCGATACGACGC: the PBM binding z-score in assay [1] came to 0.899; in assay [2] it was 0.818; in assay [3], 1.01; in assay [4], 0.684; in assay [5], 0.661; in assay [6] it was 1.53. Further, the PBM binding z-score turned out to be 0.316 in assay [7] and 0.121 in assay [8].
For the sequence CAGCCTAGGTCCGGGCCAGTATAGGAGGAACGTT, the PBM binding z-score in assay [1] was -0.676; in assay [2] it was -0.685; in assay [3] it was -0.755; in assay [4], -1.37; in assay [5], -0.779; in assay [6], -0.819. The PBM binding z-score in assay [7] was -1.03; in assay [8], -0.835.
Consider TCGAGTAGGTTAGTCGGGGTATTCAGCCAACATA, for which the PBM binding z-score in assay [1] was -0.161; in assay [2] it was -0.227; in assay [3], -0.435; in assay [4], 0.0822; in assay [5], -0.0938; in assay [6], 1.71. Further, the figures for the PBM binding z-score in assay [7] and in assay [8] were -0.175 and -0.161, respectively.
In the case of CGAACTAGGTCATCCAGTACAGTGAATACATTGA, the PBM binding z-score turned out to be 3.05 in assay [1]; 3.9 in assay [2]; 4.84 in assay [3]; 2.61 in assay [4]; 2.78 in assay [5]; 3.04 in assay [6]. The PBM binding z-score in assay [7] is 1.43; in assay [8], 2.24.
With ATAGGTAGGTTAAGGGTCATTCAGGTTGGTTCGC, the PBM binding z-score turned out to be 4.42 in assay [1]; 5.12 in assay [2]; 3.74 in assay [3]; 2 in assay [4]; 6.15 in assay [5]; 3.71 in assay [6]. The PBM binding z-score in assay [7] worked out at 2.58; in assay [8], 4.7.
In the case of TAGCCTAGGTCATTGGGACAGTATAGTACGCATC, the PBM binding z-score turned out to be 2.92 in assay [1]; 3.97 in assay [2]; 4.51 in assay [3]; 1.52 in assay [4]; 3.13 in assay [5]; 2.95 in assay [6]. Further, the PBM binding z-score in assay [7] amounted to 1.14; in assay [8], 1.44.
Consider GTAGACAGGTGAAACGCAGGTAACTCAGGGTGGC, for which the PBM binding z-score was 0.348 in assay [1]; 0.896 in assay [2]; 0.286 in assay [3]; -0.661 in assay [4]; 0.743 in assay [5]; 1.43 in assay [6]. Besides, the PBM binding z-score is -0.349 in assay [7] and -0.271 in assay [8].
Consider AGAACGAGGGCACGCTGACTTGATAGCAGAGTAG, for which the PBM binding z-score in assay [1] is 1.15; in assay [2], 1.84; in assay [3] it was 1.95; in assay [4], 1.66; in assay [5], 1.34; in assay [6], 1.76. The values for the PBM binding z-score in assay [7] and in assay [8] were -0.184 and 0.649, respectively.
For AGAATGAGGTTAAGATCAGGGATACAGAATACAT, the PBM binding z-score in assay [1] stood at 1.26; in assay [2], 2.17; in assay [3], 1.83; in assay [4], 1.17; in assay [5], 2.45; in assay [6] it was 2.78. For the same sequence, the PBM binding z-score was 1.25 in assay [7] and 0.506 in assay [8].
Consider ATCGAAAAGTCGTGAGGTGAGTATACAGAAAGGC, for which the PBM binding z-score was 0.17 in assay [1]; 0.561 in assay [2]; 0.564 in assay [3]; -0.691 in assay [4]; 0.466 in assay [5]; 1.68 in assay [6]. The PBM binding z-score in assay [7] was 1.14; in assay [8], -0.0663.
For the sequence ATCTCTAGGTAACAAGTTCGGTGAAAGAGAGGAC, the PBM binding z-score stood at 1.21 in assay [1]; 0.788 in assay [2]; 0.885 in assay [3]; 0.327 in assay [4]; 0.444 in assay [5]; 1.48 in assay [6]. Also, the PBM binding z-score in assay [7] is 0.922; in assay [8], 1.22.
Regarding CATACAGGCTCAGCTAGGCCAGAGTAGGGACGGC, the PBM binding z-score is -0.642 in assay [1]; -0.268 in assay [2]; 0.0433 in assay [3]; -0.877 in assay [4]; -0.366 in assay [5]; -0.349 in assay [6]. In addition, the PBM binding z-score in assay [7] is -0.416; in assay [8], -0.751.
